NS1 inh: qHTS Assay for Inhibitors of Influenza NS1 Protein Function; Potency, µM (doses to about 46.1 µM); hit rate 0.4% among 270,000; calls by dose curve; also: actives are rising curves; nearly all actives have a fitted effect of over 50% in size
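S. cerevisiae expressing influenza A NS1, grown in glucose, washed, then diluted 1:100 into pH 6.0 -URA galactose medium with 23 nl compound. Growth recovery read as OD600; NS1-free strain serves as control.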
Pf growth 48h: Primary qHTS for delayed death inhibitors of the malarial parasite plastid, 48 hour incubation. P. falciparum luciferase growth in erythrocytes, 48 h. Potency, µM (highest dose often 28.7 µM), hits mostly inhibitors. hit rate 5.9% among 310,000. AID 504832, 2011
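In quantitative HTS format, infected erythrocytes bearing luciferase-reporter parasites were treated for a single generation at 37 C. Luminescence after adding detection reagent served as the growth measure.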
VACV mCherry inh: qHTS for Stage-Specific Inhibitors of Vaccinia Orthopoxvirus: mCherry Reporter Primary qHTS; hit rate 0.63% among 310,000; Potency, µM (doses to about 36.5 µM), most hits filed as inhibitors; Vaccinia virus mCherry reporter infection, fluorescence; calls by dose curve; tested in A549 cells; also: nearly all actives have a fitted effect of over 35% in size
Pf growth 96h: Primary qHTS for delayed death inhibitors of the malarial parasite plastid, 96 hour incubation; AID 504834, 2011; Potency, µM (series often up to 28.7 µM), most hits filed as inhibitors; hit rate 6.9% among 320,000; P. falciparum luciferase reporter growth, 96 h
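96 h incubation, 37 C, 5% CO2, of luciferase-reporter P. falciparum-infected RBCs (2% hematocrit, 0.05% parasitemia final) with test compounds; endpoint luminescence.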
HCV inh: qHTS Assay for Inhibitors of Hepatitis C Virus (HCV) | Huh7.5.1 HCVcc-Cre infection, luciferase reporter, 44 h | Potency, µM (series often up to 41.8 µM), most hits filed as inhibitors | hit rate 3.4% among 340,000
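Cells seeded at 1,000/well and cultured 4 h, then compounds added followed by HCVcc-Cre virus (~0.5 moi). After 44 h further culture, luciferase substrate was added, plates held 15 min at room temperature, and luminescence read for 15 sec.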
Vaccinia Venus: qHTS for Stage-Specific Inhibitors of Vaccinia Orthopoxvirus: Venus Reporter Primary qHTS; Vaccinia virus Venus reporter expression, fluorescence; Potency, µM (highest dose often 36.5 µM), most hits filed as inhibitors; hit rate 0.46% among 330,000; AID 720580, 2013; calls by dose curve; tested in A549 cells; also: nearly all actives have a fitted effect of over 30% in size
Hits are given with their value; - = inactive; ? = inconclusive; . = no result given. This is a sample that favours compounds with a hit; in the whole collection about 11% have one here. Unless noted, calls follow the shape of the dose curve; as a rule, active = well fitted inhibition curve with a large enough effect; inconclusive = small, poorly fitted or top-dose-only effect, or another doubt; inactive = no such curve, though single readings can be large or run the other way.

SMILES	NS1 inh	Pf growth 48h	VACV mCherry inh	Pf growth 96h	HCV inh	Vaccinia Venus
CC(C)OC(=O)CC(=O)CSc1nc2c(c(-c3cccs3)c1C#N)CCC2	-	-	-	-	10µM	-
O=C(c1ccc(Br)cc1)c1coc2ccc(O)cc12	.	.	-	.	-	-
CN(CCc1ccccc1)C(=O)c1ccc(NC(=O)Cc2ccc(NC(=O)C3CCN(C(=O)CCc4ccccc4)CC3)cc2)cc1	.	.	?	.	25µM	?
COCCNC(=O)c1cc(-c2ccccc2)n(CC2CC(c3ccc(OC)cc3)=NO2)n1 (configuration not stated)	.	-	-	?	-	-
O=C1C=C(N(CCO)Cc2ccccc2)c2ccccc2C1=O	.	3.7µM	11µM	-	?	?
CN(CC(=O)Nc1ccc(Cl)cc1)C(=O)c1cccc(S(=O)(=O)N(C)C)c1	-	?	-	10.4µM	-	-
O=S(=O)(Nc1ccc(N2CCOCC2)cc1)c1ccccc1	-	-	.	-	-	.
CCN(C(=O)CSc1nnc(-c2cccs2)n1CC)C1CCS(=O)(=O)C1 (configuration not stated)	-	-	-	-	-	-
CCC(C(=O)NCCc1cc(OC)ccc1OC)n1nc(C)c2c(C)n(-c3ccccc3)nc2c1=O (configuration not stated)	.	.	-	.	.	-
CN(CCc1ccccc1)C(=O)c1ccc(NC(=O)Cc2ccc(NC(=O)C3CCCN(C(=O)CCc4ccccc4)C3)cc2)cc1 (configuration not stated)	.	.	?	.	0.56µM	?
COc1ccc(CCNC(=O)CSc2nc(O)c(CCC(C)C)c(=O)[nH]2)cc1OC	-	-	-	?	-	-
Cc1ccc(C)c(NC(=O)c2cc[n+](C)cc2)c1	-	-	-	-	-	-
S=C(Nc1ccc2c(c1)OCO2)Nc1ccccc1Cl	-	-	?	-	-	-
O=C(NC(=S)Nc1ccccc1Cl)c1cncc(Br)c1	-	-	-	12µM	-	-
CCC(COC)Oc1cc(NCc2ccccc2)c2ncn(C(C)C)c2c1 (configuration not stated)	.	4.15µM	-	?	11.2µM	?
CC(C)(CNC(=O)CCC1CCCC1)CNC(=O)CCC1CCCC1	-	?	.	10µM	-	.
O=C(Oc1cccc(NC(=O)c2cccs2)c1)c1cccc(S(=O)(=O)N2CCCC2)c1	?	-	-	?	-	-
COc1ccc2c(c1)OC/C(=C/c1ccc(OC)c(OC)c1)C2=O	.	.	-	.	.	?
c1ccc2sc(C3CCN(Cc4nnnn4Cc4ccc5c(c4)OCO5)CC3)nc2c1	-	?	?	-	?	?
COc1ccc(CCNC(=O)Cn2cc(C(F)(F)F)cc(Cl)c2=O)cc1	-	-	-	-	-	-
Clc1ccc2c(NCCNC3CCCCC3)ccnc2c1	-	.	-	.	7.9µM	?
COc1cccc(C2c3c(oc4ccccc4c3=O)C(=O)N2CCCN2CCOCC2)c1OC (configuration not stated)	-	.	-	.	-	-
Cc1cc(=O)n2nc(N3CCCC(C(=O)Nc4ccc(C)c(C)c4)C3)sc2n1 (configuration not stated)	-	-	-	?	?	-
CN(C)C1=NC[C@H](Cc2ccccc2)N1CC1CCCCCC1	.	11.7µM	-	?	?	-
O=C1C2CC=CCC2C(=O)N1SC(Cl)(Cl)Cl (configuration not stated)	.	-	.	-	.	.
SMILES	NS1 inh	Pf growth 48h	VACV mCherry inh	Pf growth 96h	HCV inh	Vaccinia Venus
CCOC(=O)c1ccc(-c2c(-c3ccccc3OC)oc3ccccc23)cc1F	.	?	-	3.3µM	-	-
CCC(=O)OC1(C(=O)CCl)[C@@H](C)C[C@H]2[C@@H]3CCC4=CC(=O)C=C[C@]4(C)[C@@]3(F)[C@@H](O)C[C@@]21C (some centres not stated)	.	2.3µM	-	5.2µM	-	-
COc1cc(NC(=O)CSc2nc3[nH]ncc3c(=O)n2-c2ccccc2C)cc(OC)c1OC	-	10.4µM	-	-	-	-
Cc1ccc(-c2nc3ncccn3c2Nc2ccc3c(c2)OCCO3)o1	-	-	-	?	-	-
CN1C(=O)C2(c3ccccc31)N(C)CC(c1ccccc1)C21SC(=S)N(Cc2ccco2)C1=O (configuration not stated)	-	1.3µM	-	15µM	10µM	-
O=Nc1c(-c2c(O)[nH]c3cc(Br)ccc23)[nH]c2ccccc12	-	4.1µM	?	4.7µM	5.6µM	-
CCOC(=O)c1sc(NC(=O)CCN2C(=O)C3CCCCC3C2=O)cc1C (configuration not stated)	.	14.7µM	.	?	?	.
COC(=O)c1ccccc1NC(=O)C1CCCN(S(C)(=O)=O)C1 (configuration not stated)	?	-	-	-	-	-
Clc1ccc2c(c1)C(c1ccccc1Cl)=NCc1nnc(N3CCN(CCOc4ccccc4)CC3)n1-2	-	?	-	9.28µM	?	?
CC(C)C[C@H](NC(=O)c1nc[nH]c1C(=O)NCCCCCNC(=O)OC(C)(C)C)C(=O)OC(C)(C)C	-	7.38µM	-	?	-	?
COc1ccccc1Cn1c(=O)oc2ccc(C)cc21	-	-	-	?	-	-
Cc1ccc2c(COC(=O)c3n[nH]c4ccccc34)cc(=O)oc2c1	-	-	.	-	?	.
Oc1ccc2ccccc2c1C=NNc1ccccn1	.	.	?	.	3.2µM	?
COc1ccccc1NC(=O)CSc1nnc(C2CCCCC2)n1-c1ccccc1	-	?	-	?	?	-
O=[N+]([O-])c1cc(S(=O)(=O)N2CCCCC2)ccc1NCCCN1CCOCC1	.	?	-	1.5µM	-	-
N=c1ccn(Cc2ccccc2Cl)cc1	-	4.7µM	.	.	2.5µM	?
OC(CNCCCN1CCCCC1)COc1ccccc1 (configuration not stated)	-	?	.	?	10µM	?
COc1ccccc1-c1ccc(NC2CCCCC2)nn1	-	-	.	-	22µM	.
CCCCNC(=O)c1cc2c(C)cc(C)cc2[nH]1	-	?	-	-	-	-
COc1ccccc1NC(=O)CSc1nnc(-c2ccoc2C)n1C	-	-	-	-	-	-
CC(C)Cc1ccc([C@@H](C)C(=O)NS(C)(=O)=O)cc1	.	-	.	-	.	.
COc1cccc(-c2cc(C(=O)NCc3ccco3)no2)c1	-	.	.	?	-	.
O=C(Nc1ccccc1)Nc1nnc(Cc2ccccc2F)s1	-	-	-	?	-	-
Cc1nn(C(C)C(=O)N2CCc3ccccc32)c(C)c1[N+](=O)[O-] (configuration not stated)	-	?	-	5.2µM	-	-

Screening results (PubChem BioAssay)
